Results published in ChEMBL document CHEMBL3988442, “University of Dundee, Small-Polar-MMV Screening Library” (2021).

How the values were obtained:
[1] = molecular target: T1, Aspartate--tRNA(Asp/Asn) ligase (Mycobacterium tuberculosis (strain ATCC 25618 / H37Rv)) (UniProt P9WFW3); assay: Assay for Asp RNA synthetase-1 from Mycobacterium tuberculosis; type: functional; set-up: scale not given: direction of the effect not stated beside the values; conditions: 30 µM; note: in the data most compounds retested in dose-response had high values
T1 sequence (whole entry): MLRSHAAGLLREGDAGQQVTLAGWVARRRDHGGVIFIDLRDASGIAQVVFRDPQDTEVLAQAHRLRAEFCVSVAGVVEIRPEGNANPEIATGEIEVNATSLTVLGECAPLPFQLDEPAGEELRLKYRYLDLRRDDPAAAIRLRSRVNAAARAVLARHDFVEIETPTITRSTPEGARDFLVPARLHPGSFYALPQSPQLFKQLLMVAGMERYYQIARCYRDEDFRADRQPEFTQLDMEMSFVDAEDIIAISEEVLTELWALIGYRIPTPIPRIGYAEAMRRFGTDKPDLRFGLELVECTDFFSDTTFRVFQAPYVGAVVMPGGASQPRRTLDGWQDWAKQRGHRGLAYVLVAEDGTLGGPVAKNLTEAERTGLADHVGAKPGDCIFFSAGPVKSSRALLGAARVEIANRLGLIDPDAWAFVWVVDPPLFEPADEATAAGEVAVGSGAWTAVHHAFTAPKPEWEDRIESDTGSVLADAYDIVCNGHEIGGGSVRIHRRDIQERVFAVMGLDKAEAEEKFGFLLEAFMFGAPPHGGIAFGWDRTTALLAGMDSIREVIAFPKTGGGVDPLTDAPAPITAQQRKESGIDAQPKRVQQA

[2] = molecular target: Shiga toxin 2 (Escherichia coli O157:H7) (UniProt P09385+P09386); assay: E. coli 0.157:H7 Shiga Toxin SOP - stx2 screening assay; type: functional; set-up: scale not given: direction of the effect not stated beside the values; conditions: 30 µM

CC(C)NC(=O)c1n[nH]c(-n2cnnc2)n1
Percent Effect [1]: -4.62%
Percent Effect [2]: -0.0919%

COCCCN(C)C1CCCN(Cc2noc(C)n2)C1 (stereo unspecified)
Percent Effect [1]: -3.09%
Percent Effect [2]: -16.4%

Cc1nc(CN2CCCC(NCCOCC(F)(F)F)C2)no1 (stereo unspecified)
Percent Effect [1]: -8.65%
Percent Effect [2]: -8.56%

CCS(=O)(=O)c1ccccc1N1CCC(NC(C)=O)CC1
Percent Effect [1]: -0.991%
Percent Effect [2]: 11.9%

CC(C)Cc1noc(CN(C)C(=O)C2COc3ccccc3C2)n1 (stereo unspecified)
Percent Effect [1]: -1.81%
Percent Effect [2]: -46.4%

COc1cccc(OC)c1C(=O)N1CCN(c2ccccc2F)CC1
Percent Effect [1]: 1.49%
Percent Effect [2]: 35.2%

CC(C)(C)c1ncc(C(=O)NCCNC(=O)c2ccccc2)s1
Percent Effect [1]: 1.94%
Percent Effect [2]: 36.9%

Cc1noc(NC(=O)c2ccc(Br)cc2)n1
Percent Effect [1]: -2.92%
Percent Effect [2]: 54.5%

COc1cccc2c1OCC(C(=O)N1CCN(S(C)(=O)=O)CC1)C2 (stereo unspecified)
Percent Effect [1]: -3.14%
Percent Effect [2]: 14.3%

CNC(=O)c1cccc(C2CNCCN2C(C)=O)c1 (stereo unspecified)
Percent Effect [1]: -2.04%
Percent Effect [2]: -2.23%

O=C(NCCOc1ccc2c(c1)CCC2)N1CCS(=O)(=O)CC1
Percent Effect [1]: -1.48%
Percent Effect [2]: -52.5%

COc1cccc(COCC(=O)N2CCC(CC(N)=O)CC2)c1
Percent Effect [1]: -3.72%
Percent Effect [2]: 32.3%

Clc1cc(CN2CCCC2Cn2cncn2)c2ncccc2c1 (stereo unspecified)
Percent Effect [1]: -0.0583%
Percent Effect [2]: 6.1%

COc1cc(/C=C/c2ncc(C(=O)O)s2)cc(Cl)c1O
Percent Effect [1]: -0.0437%
Percent Effect [2]: -52.2%

O=C(Cc1cccnc1)N1CCC2(CC1)CCN(C1CCOCC1)C2
Percent Effect [1]: 1.28%
Percent Effect [2]: -40.8%

O=C(c1ccco1)N1CCC2(CCC(=O)N2Cc2cccc(F)c2)CC1
Percent Effect [1]: 1.32%
Percent Effect [2]: -6.58%

Cc1cc(CN(C)C2CCCN(Cc3noc(C4CC4)n3)C2)no1 (stereo unspecified)
Percent Effect [1]: 1.66%
Percent Effect [2]: 28%

CC(C)(C)c1nnc(CN2CCCC2c2noc(C3CC3)n2)o1 (stereo unspecified)
Percent Effect [1]: 0.758%
Percent Effect [2]: 0.0549%

CCn1ncc2c1C(COC)CN(Cc1ccsc1)C2 (stereo unspecified)
Percent Effect [1]: -1.74%
Percent Effect [2]: -2.67%

CCCNC(=O)Nc1cccc2c1CCN(S(C)(=O)=O)C2
Percent Effect [1]: 6.02%
Percent Effect [2]: -15%

CCN1CCC(NC(=O)CN2CCCCC2Cn2cc(C)cn2)CC1 (stereo unspecified)
Percent Effect [1]: -0.102%
Percent Effect [2]: -21.7%

CCn1cc(CN2CCCC(c3[nH]ncc3S(C)(=O)=O)C2)cn1 (stereo unspecified)
Percent Effect [1]: -1.6%
Percent Effect [2]: -18.8%

COCCN1C(=O)CCC12CCN(C(=O)NC(C)C)CC2
Percent Effect [1]: -3.16%
Percent Effect [2]: 6%

CC(C)c1cc(C(=O)N2CCN(Cc3ccsc3)CC2)n[nH]1
Percent Effect [1]: -1.06%
Percent Effect [2]: 9.72%

Cc1cc(CN(C)C(=O)c2ccc(C(F)(F)F)nc2)no1
Percent Effect [1]: -0.926%
Percent Effect [2]: -2.99%

CCC(=O)Nc1ccc2c(c1)CN(C(=O)c1ccco1)CC2
Percent Effect [1]: -3.28%
Percent Effect [2]: -43.9%

O=C1NC2(CCN(C(=O)c3ccccc3)CC2)CC1c1cccnc1 (stereo unspecified)
Percent Effect [1]: -4.95%
Percent Effect [2]: -5.71%

Cc1noc(C(C)C)c1C(=O)N1CCOCC1CC(=O)c1ccco1 (stereo unspecified)
Percent Effect [1]: 2.61%
Percent Effect [2]: -4.27%

CCN(CC)C(=O)c1ccc(-c2ccsc2)nc1C
Percent Effect [1]: -1.17%
Percent Effect [2]: -6.7%

COCCN1CCC(NCc2cccc(F)c2)C1 (stereo unspecified)
Percent Effect [1]: -3.37%
Percent Effect [2]: -17.4%

CN1CC(=O)N(c2cnn(C)c2)CC12CCN(Cc1ccccc1)C2 (stereo unspecified)
Percent Effect [1]: -0.707%
Percent Effect [2]: -5.72%

Cc1ccc(CN2CCn3c(C(=O)N(C)C)cnc3C2)s1
Percent Effect [1]: 5.69%
Percent Effect [2]: -13.3%

Cc1nc(CCN(C)C(=O)C2COc3ccccc3C2)no1 (stereo unspecified)
Percent Effect [1]: 0.743%
Percent Effect [2]: -10.1%

CC(C)c1ncc(CN2CCCC(CO)C2)cn1 (stereo unspecified)
Percent Effect [1]: 0.491%
Percent Effect [2]: 5.71%

CSCC(CCO)NC(=O)Nc1cccc(Br)c1 (stereo unspecified)
Percent Effect [1]: 8.05%
Percent Effect [2]: -15.3%

COc1ccc(CN(C)CC2CCCN2c2cccnn2)cc1F (stereo unspecified)
Percent Effect [1]: 0.346%
Percent Effect [2]: 3.14%

O=C1CCC(C(=O)NCc2nncn2-c2ccccc2)CN1 (stereo unspecified)
Percent Effect [1]: 3.33%
Percent Effect [2]: 4.47%

CCc1nccc(CN2CCCC(c3nn(C)c(=O)n3CC)C2)n1 (stereo unspecified)
Percent Effect [1]: 1.68%
Percent Effect [2]: 10.8%

COc1c(CNCc2ccc(N(C)C)nc2)c(C(C)C)nn1C
Percent Effect [1]: 0.0333%
Percent Effect [2]: 14%

CN(Cc1ccsc1)C(=O)Nc1cccnc1N1CCCC1
Percent Effect [1]: 1.88%
Percent Effect [2]: -69.4%

COCCN1CCN(Cc2cccc(OCC(N)=O)c2)CC1C (stereo unspecified)
Percent Effect [1]: -6.54%
Percent Effect [2]: -6.57%

CC(=O)N1CCOCC2(CN(Cc3ccc(C)o3)CCO2)C1 (stereo unspecified)
Percent Effect [1]: 1.57%
Percent Effect [2]: -4.76%

O=C(CCc1ccc(Br)cc1F)NS(=O)(=O)c1ccc2c(c1)OCCO2
Percent Effect [1]: 7.79%
Percent Effect [2]: 13.8%

Cc1n[nH]c(C(=O)NCc2ccnc(OCC(F)(F)F)c2)c1Br
Percent Effect [1]: -3.15%
Percent Effect [2]: 9.67%

Cc1cnn(CCCNC(=O)N2CCCCC(N3CCCC3)C2)c1 (stereo unspecified)
Percent Effect [1]: 1.48%
Percent Effect [2]: 22.3%

c1csc(CN2CCn3c(Cn4cncn4)cnc3C2)n1
Percent Effect [1]: -1.25%
Percent Effect [2]: -17.5%

O=C(NCCN1CCCCCC1=O)c1n[nH]c(=O)c2ccccc12
Percent Effect [1]: -3.85%
Percent Effect [2]: -6.19%

CN1CCCC1CNC(=O)CCCOCc1ccccc1 (stereo unspecified)
Percent Effect [1]: 0.589%
Percent Effect [2]: 23.4%
